# Results taken from article PMC8384837, “Expanding the binding specificity for RNA recognition by a PUF domain”.
# Legend:
# Assay in all cases: yeast three-hybrid, YBZ-1, SC-Leu-His + 0.5 mM 3-AT, 4 days
# Details in all cases: tags: N-Gal4 AD-HA kept; label: inside an RPR1-promoter hybrid RNA with tandem MS2 sites; ssRNA
# PUM1 PUF domain R5-RMT = PUM1 PUF domain R5-RMT (Homo sapiens, UniProt Q14671 828-1176, C1007R;R1008M;Q1011T)
# In short: (§1)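 Repeat regions from input (SC-Leu) and selection (SC-Leu-His + 0.5 mM 3-AT) plates were PCR-amplified and Illumina-sequenced after four days of growth. The cells were strain YBZ-1 with a LexA–MS2 coat fusion and a HIS3 reporter, co-expressing Pumilio-1 PUF domain libraries and matching RNA elements from a centromeric plasmid. The interaction score is the log change in variant frequency from input to selection, taken in log2 with a pseudocount of 1 for absent variants.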
# PUM1 PUF domain R5-QSR = PUM1 PUF domain R5-QSR (Homo sapiens, UniProt Q14671 828-1176, C1007Q;R1008S;Q1011R)
# Chain of PUM1 PUF domain R5-QSR (Q14671 828-1176 C1007Q/R1008S/Q1011R): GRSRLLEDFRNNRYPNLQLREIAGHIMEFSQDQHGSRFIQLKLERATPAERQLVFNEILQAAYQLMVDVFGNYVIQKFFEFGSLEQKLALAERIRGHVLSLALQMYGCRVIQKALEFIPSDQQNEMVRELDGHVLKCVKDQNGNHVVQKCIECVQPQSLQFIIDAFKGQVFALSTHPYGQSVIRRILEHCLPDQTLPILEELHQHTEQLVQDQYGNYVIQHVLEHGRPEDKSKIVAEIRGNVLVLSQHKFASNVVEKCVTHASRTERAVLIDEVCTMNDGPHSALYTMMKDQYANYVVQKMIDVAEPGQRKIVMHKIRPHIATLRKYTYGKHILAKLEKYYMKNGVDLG
# In short: as §1
# PUM1 PUF domain R8-RRH = PUM1 PUF domain R8-RRH (Homo sapiens, UniProt Q14671 828-1176, N1122R;Y1123R;Q1126H)
# Chain of PUM1 PUF domain R8-RRH (Q14671 828-1176 N1122R/Y1123R/Q1126H): as the sequence (Q14671 828-1176 C1007Q/R1008S/Q1011R) above, with Q180C, S181R, R184Q, N295R, Y296R, Q299H counted along it
# In short: as §1
# PUM1 PUF domain R3-PYY = PUM1 PUF domain R3-PYY (Homo sapiens, UniProt Q14671 828-1176, C935P;R936Y;Q939Y)
# Chain of PUM1 PUF domain R3-PYY (Q14671 828-1176 C935P/R936Y/Q939Y): as the sequence (Q14671 828-1176 C1007Q/R1008S/Q1011R) above, with C108P, R109Y, Q112Y, Q180C, S181R, R184Q counted along it
# In short: as §1
# PUM1 PUF domain R3-GRW = PUM1 PUF domain R3-GRW (Homo sapiens, UniProt Q14671 828-1176, C935G;Q939W)
# Chain of PUM1 PUF domain R3-GRW (Q14671 828-1176 C935G/Q939W): as the sequence (Q14671 828-1176 C1007Q/R1008S/Q1011R) above, with C108G, Q112W, Q180C, S181R, R184Q counted along it
# In short: as §1
# PUM1 PUF domain R5-TRM = PUM1 PUF domain R5-TRM (Homo sapiens, UniProt Q14671 828-1176, C1007T;Q1011M)
# Chain of PUM1 PUF domain R5-TRM (Q14671 828-1176 C1007T/Q1011M): as the sequence (Q14671 828-1176 C1007Q/R1008S/Q1011R) above, with Q180T, S181R, R184M counted along it
# In short: as §1
# PUM1 PUF domain R4-VNS = PUM1 PUF domain R4-VNS (Homo sapiens, UniProt Q14671 828-1176, N971V;H972N;Q975S)
# Chain of PUM1 PUF domain R4-VNS (Q14671 828-1176 N971V/H972N/Q975S): as the sequence (Q14671 828-1176 C1007Q/R1008S/Q1011R) above, with N144V, H145N, Q148S, Q180C, S181R, R184Q counted along it
# In short: as §1
# PUM1 PUF domain R8-PFH = PUM1 PUF domain R8-PFH (Homo sapiens, UniProt Q14671 828-1176, N1122P;Y1123F;Q1126H)
# Chain of PUM1 PUF domain R8-PFH (Q14671 828-1176 N1122P/Y1123F/Q1126H): as the sequence (Q14671 828-1176 C1007Q/R1008S/Q1011R) above, with Q180C, S181R, R184Q, N295P, Y296F, Q299H counted along it
# In short: as §1
# PUM1 PUF domain R2-RHE = PUM1 PUF domain R2-RHE (Homo sapiens, UniProt Q14671 828-1176, N899R;Y900H;Q903E)
# Chain of PUM1 PUF domain R2-RHE (Q14671 828-1176 N899R/Y900H/Q903E): as the sequence (Q14671 828-1176 C1007Q/R1008S/Q1011R) above, with N72R, Y73H, Q76E, Q180C, S181R, R184Q counted along it
# In short: as §1
# PUM1 PUF domain R5-PMK = PUM1 PUF domain R5-PMK (Homo sapiens, UniProt Q14671 828-1176, C1007P;R1008M;Q1011K)
# Chain of PUM1 PUF domain R5-PMK (Q14671 828-1176 C1007P/R1008M/Q1011K): as the sequence (Q14671 828-1176 C1007Q/R1008S/Q1011R) above, with Q180P, S181M, R184K counted along it
# In short: as §1
# Chain of PUM1 PUF domain R5-RMT (Q14671 828-1176 C1007R/R1008M/Q1011T): as the sequence (Q14671 828-1176 C1007Q/R1008S/Q1011R) above, with Q180R, S181M, R184T counted along it
sequence,measurement,setting,value
GGCUAGAACUAGUGGAUCCCCCGGCGCCCGGCGGCUCGAGCCCGGGUAAGUGUCAAUAGUCUGCAUGCCGCCGGGCGCCAUGCCUGCAGGUCGACUCUAGAAAACAUG,binding signal,PUM1 PUF domain R5-RMT,3.58 log2 enrichment (interaction score)
same,binding signal,PUM1 PUF domain R5-QSR,4.21 log2 enrichment (interaction score)
GGCUAGAACUAGUGGAUCCCCCGGCGCCCGGCGGCUCGAGCCCGGGUAAGUGUAAAUAGUCUGCAUGCCGCCGGGCGCCAUGCCUGCAGGUCGACUCUAGAAAACAUG,binding signal,PUM1 PUF domain R8-RRH,0.67 log2 enrichment (interaction score)
same,binding signal,PUM1 PUF domain R3-PYY,6.39 log2 enrichment (interaction score)
same,binding signal,PUM1 PUF domain R3-GRW,4.33 log2 enrichment (interaction score)
same,binding signal,PUM1 PUF domain R5-QSR,1.54 log2 enrichment (interaction score)
same,binding signal,PUM1 PUF domain R5-TRM,2.74 log2 enrichment (interaction score)
GGCUAGAACUAGUGGAUCCCCCGGCGCCCGGCGGCUCGAGCCCGGGUAAGUGUAUAUAGUCUGCAUGCCGCCGGGCGCCAUGCCUGCAGGUCGACUCUAGAAAACAUG,binding signal,PUM1 PUF domain R4-VNS,2.92 log2 enrichment (interaction score)
GGCUAGAACUAGUGGAUCCCCCGGCGCCCGGCGGCUCGAGCCCGGGUAAGUGUACAUAGUCUGCAUGCCGCCGGGCGCCAUGCCUGCAGGUCGACUCUAGAAAACAUG,binding signal,PUM1 PUF domain R4-VNS,1.91 log2 enrichment (interaction score)
GGCUAGAACUAGUGGAUCCCCCGGCGCCCGGCGGCUCGAGCCCGGGUAAGCGUAAAUAGUCUGCAUGCCGCCGGGCGCCAUGCCUGCAGGUCGACUCUAGAAAACAUG,binding signal,PUM1 PUF domain R8-PFH,2.98 log2 enrichment (interaction score)
same,binding signal,PUM1 PUF domain R8-RRH,2.65 log2 enrichment (interaction score)
GGCUAGAACUAGUGGAUCCCCCGGCGCCCGGCGGCUCGAGCCCGGGUAAGUGUAAAGAGUCUGCAUGCCGCCGGGCGCCAUGCCUGCAGGUCGACUCUAGAAAACAUG,binding signal,PUM1 PUF domain R2-RHE,3.71 log2 enrichment (interaction score)
GGCUAGAACUAGUGGAUCCCCCGGCGCCCGGCGGCUCGAGCCCGGGUAAGUGUUAAUAGUCUGCAUGCCGCCGGGCGCCAUGCCUGCAGGUCGACUCUAGAAAACAUG,binding signal,PUM1 PUF domain R5-PMK,2.73 log2 enrichment (interaction score)
GGCUAGAACUAGUGGAUCCCCCGGCGCCCGGCGGCUCGAGCCCGGGUAAGUGUAAUUAGUCUGCAUGCCGCCGGGCGCCAUGCCUGCAGGUCGACUCUAGAAAACAUG,binding signal,PUM1 PUF domain R3-GRW,0.31 log2 enrichment (interaction score)
